# Structures can show the parent of a compound that is named as a salt. ± gives the standard deviation of the averaged measurements.
# Assays:
# [1] = tested on: ES2; assay: cell viability relative to DMSO control (MTS) (fraction of DMSO control); higher = more viable cells / less growth inhibition; conditions: 10 µM; 48 h
# Outline: (§1)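 Viability values are fractions of the vehicle-treated control. They come from an MTS assay run per the manufacturer's instructions on TOV-21G and ES2 clear cell carcinoma cells, seeded at 5000 cells per well in 96-well plates. Each compound of a 367-member […] library was added at 10 µM final after 24 h of growth, and the readout was taken after a further 48 h.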
# [2] = tested on: TOV-21G; assay: as above; conditions: 10 µM; 48 h
# Outline: as §1
Structure (SMILES),cell viability [1],cell viability [2]
O=c1oc2c(O)c(O)cc3c(=O)oc4c(O)c(O)cc1c4c23 [Ellagic acid],0.827,0.935
Cn1nnc2c(C(N)=O)ncn2c1=O [temozolomide],1.2,1.12
CS(=O)(=O)c1ccc(C(=O)Nc2ccc(Cl)c(-c3ccccn3)c2)c(Cl)c1 [Vismodegib],0.967,0.897
O=C(NCCCCCCNC(=O)ON=C1CCCCC1)ON=C1CCCCC1,1.3,0.996
CC(C)(C)NC(=O)[C@H]1CC[C@H]2[C@@H]3CC[C@H]4NC(=O)C=C[C@]4(C)[C@H]3CC[C@]12C [Finasteride],1.3,0.952
C[C@@H]1C[C@H]2O[C@@H]2/C=C\C=C\C(=O)Cc2c(Cl)c(O)cc(O)c2C(=O)O1 [radicicol],0.409,0.342
"CC/C(=C(\c1ccccc1)c1ccc(OCCN(C)C)cc1)c1ccccc1 [Tamoxifen, citrate]",1.34,0.868
CCCCCCCCCCCCCCOc1ccc(C(=O)O)o1,1.21,0.947
CC(C)C[C@H](NC(=O)[C@@H](O)[C@H](N)Cc1ccccc1)C(=O)O [Bestatin],0.885,1.13
Cc1cn(-c2cc(NC(=O)c3ccc(C)c(Nc4nccc(-c5cccnc5)n4)c3)cc(C(F)(F)F)c2)cn1 [nilotinib],0.751,0.709
NC(=O)c1ccc(I)c([N+](=O)[O-])c1 [BSI-201 (Iniparib)],0.778,1.29
CN(C)c1ccccc1CN1CCCN(Cc2ccccc2N(C)C)C1c1ccncc1,0.853,0.229
O=Nc1c(-c2c(O)[nH]c3cc(Br)ccc23)[nH]c2ccccc12 [GSK-3 inhibitor IX],0.643,0.36
Ic1cccc(CSc2nnc(-c3ccncc3)o2)c1 [GSK-3 inhibitor II],1.09,1.19
Cc1c(C)c2c(c(C)c1O)CCC(C)(COc1ccc(CC3SC(=O)NC3=O)cc1)O2 (configuration not stated) [Troglitazone],0.835,1.26
CN(C)CC(=O)Nc1ccc2[nH]c(=O)c3ccccc3c2c1,0.788,0.882

Structure (SMILES),cell viability [1],cell viability [2]
COc1cc2ncnc(Nc3ccc(F)c(Cl)c3)c2cc1OCCCN1CCOCC1 [gefitinib],0.825,0.889
OC[C@H]1NC[C@H](O)[C@@H](O)[C@@H]1O [Deoxynojirimycin],1.02,1.19
O=C1NC(=O)c2c1c1c3ccccc3[nH]c1n1cncc21 [isogranulatimide],1.12,1.47
CC[C@]1(O)C[C@@H]2CN(CCc3c([nH]c4ccccc34)[C@@](C(=O)OC)(c3cc4c(cc3OC)N(C)[C@H]3[C@@](O)(C(=O)OC)[C@H](OC(C)=O)[C@]5(CC)C=CCN6CC[C@]43[C@@H]65)C2)C1 [Vinblastine sulfate],0.52,0.427
c1cc(CN2CCCNCCNCCCNCC2)ccc1CN1CCCNCCNCCCNCC1 [AMD3100 octahydrochloride],1.4,1.38
CO[C@H]1C[C@@H]2CC[C@@H](C)[C@@](O)(O2)C(=O)C(=O)N2CCCC[C@H]2C(=O)O[C@H]([C@H](C)C[C@@H]2CC[C@@H](O)[C@H](OC)C2)CC(=O)[C@H](C)/C=C(\C)[C@@H](O)[C@@H](OC)C(=O)[C@H](C)C[C@H](C)/C=C/C=C/C=C/1C [Rapamycin],0.854,0.576
Cc1cc(C=C2C(=O)C=CC2=O)cc(C)c1O,0.801,1.21
NNCCc1ccccc1 [Phenelzine],1.13,1.25
COCC[n+]1c2c(n(Cc3cnccn3)c1C)C(=O)c1ccccc1C2=O,0.242,0.291
COc1ccc(C2=N[C@@H](c3ccc(Cl)cc3)[C@@H](c3ccc(Cl)cc3)N2C(=O)N2CCNC(=O)C2)c(OC(C)C)c1 [Nutlin-3],0.825,0.413
Nc1nc2c(nc(Sc3ccc(Cl)cc3)n2C2O[C@@H]3CO[P+](O)(S)OC3[C@@H]2O)c(=O)[nH]1 (some centres not stated),1.02 ± 0.17,0.856 ± 0.084
CCN(CC)CCCCNc1ncc2cc(-c3cc(OC)cc(OC)c3)c(NC(=O)NC(C)(C)C)nc2n1,0.366,0.915
CCN(CC)CC(=O)Nc1c(C)cccc1C [Lidocaine],1.1,1.4
COc1ccc([C@@H]2Sc3ccccc3N(CCN(C)C)C(=O)[C@@H]2OC(C)=O)cc1 [Diltiazem],0.858,1.04
N#C/C(=C\c1ccc2oc(=O)[nH]c2c1)C(=O)c1ccc(O)c(O)c1,0.972,1.13

# Reference: the supplement of paper PMC12669797
